Experimental data published in the supplement of paper PMC10849652.
Targets with a hit are over-represented here; the source holds about 7,900 in all. About 0.6% of all pairs of compound and target were hits. Values without a mark were called inactive.

Key:
Assay in all cases: log2 fold change, soluble protein after heating vs DMSO (PISA); higher = thermal stabilisation; K562 cells, 10 uM, 30 min; active = over 0.2 and 3.5 SD of the protein, either way, in both replicates (recomputed)
[1] = compound: CC1=C(C=C(C=C1)NC(=O)C2=CC(=CC=C2)C(C)(C)C#N)NC3=CC4=C(C=C3)N=CN(C4=O)C
How it was run: (§1)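 K562 cells at 2×10^6 cells/mL were exposed to 10 μM compound for 30 min, then aliquots were heated for 3 min across 48°C-58°C, pooled, and extracted in PBS containing 0.5% NP-40 at 4°C. The supernatant after 21,000xg for 90 min was taken as soluble protein and measured by TMTpro 16plex LC-MS/MS with channel sums equalised. Thermal stability is reported relative to control samples, with values from duplicates. Fold changes are given on a log2 scale.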

[2] = compound: CC1=C(C=C(C=C1)NC(=O)C2=CC(=CC=C2)N(C)C)NC(=O)C3=CC=C(C=C3)O
How it was run: as §1

[3] = compound: CC1=CC=C(C=C1)SC2=C3C=C(SC3=CN=C2)C(=O)N
How it was run: as §1

[4] = compound: CC1=NC(=CC=C1)C2=C(N=C(N2)C(C)(C)C)C3=CC4=NC=CN=C4C=C3
How it was run: as §1

Nexturastat A = compound: CCCCN(Cc1ccc(C(=O)NO)cc1)C(=O)Nc1ccccc1 [Nexturastat A]
How it was run: as §1

vemurafenib = compound: CCCS(=O)(=O)Nc1ccc(F)c(C(=O)c2c[nH]c3ncc(-c4ccc(Cl)cc4)cc23)c1F [vemurafenib]
How it was run: as §1

[5] = compound: CCCS(=O)(=O)Nc1ccc(F)c(C(=O)c2c[nH]c3ncc(Cl)cc23)c1F
How it was run: as §1

[6] = compound: CCCc1cc(C)[nH]c(=O)c1CNC(=O)c1cc(-c2ccnc(N3CCN(C)CC3)c2)cc2c1cnn2C(C)C
How it was run: as §1

givinostat = compound: CCN(CC)Cc1ccc2cc(COC(=O)Nc3ccc(C(=O)NO)cc3)ccc2c1 [givinostat]
How it was run: as §1

barasertib = compound: CCN(CCCOc1ccc2c(Nc3cc(CC(=O)Nc4cccc(F)c4)[nH]n3)ncnc2c1)CCOP(=O)(O)O [barasertib]
How it was run: as §1

[7] = compound: CC[C@@H]1C(=O)N(C)c2cnc(Nc3ccc(C(=O)NC4CCN(C)CC4)cc3OC)nc2N1C1CCCC1
How it was run: as §1

volasertib = compound: CC[C@@H]1C(=O)N(C)c2cnc(Nc3ccc(C(=O)N[C@H]4CC[C@H](N5CCN(CC6CC6)CC5)CC4)cc3OC)nc2N1C(C)C [volasertib]
How it was run: as §1

[8] = compound: CC[C@H](C)N1C=C(C2=C(C=C(C=C21)C3=CN=C(C=C3)N4CCNCC4)C(=O)NCC5=C(C=C(NC5=O)C)C)C
How it was run: as §1

epoxomicin = compound: CC[C@H](C)[C@@H](C(=O)N[C@@H]([C@@H](C)O)C(=O)N[C@@H](CC(C)C)C(=O)[C@]1(CO1)C)NC(=O)[C@H]([C@@H](C)CC)N(C)C(=O)C [epoxomicin]
How it was run: as §1

[9] = compound: CCn1c(C(=O)N(C2CC2)C2CC2)cc2c3c(ncn3C)c(Nc3cc(C)n(C)n3)nc21
How it was run: as §1

[10] = compound: CCn1cc(-c2ccnc3[nH]c(-c4cccc(CN(C)C)c4)cc23)c(-c2ccc(NC(=O)N(C)C)cc2)n1
How it was run: as §1

[11] = compound: CN(C)CC(=O)Nc1ccc2[nH]c(=O)c3ccccc3c2c1
How it was run: as §1

rosiglitazone = compound: CN(CCOC1=CC=C(C=C1)C[C@H]2C(=O)NC(=O)S2)C3=CC=CC=N3 (racemic) [rosiglitazone]
How it was run: as §1

[12] = compound: CN1C2=C(C3=C1C(=O)N(N=C3)CC4=CC(=CC=C4)N)SC(=C2)S(=O)C
How it was run: as §1

[13] = compound: CN1CCC(CNc2ccc3ncc(-c4cccc(OC(F)(F)F)c4)n3n2)CC1
How it was run: as §1

## PI4K2A (UniProt Q9BTU6)
Chain of UniProt Q9BTU6 (Q9BTU6 whole entry, looked up): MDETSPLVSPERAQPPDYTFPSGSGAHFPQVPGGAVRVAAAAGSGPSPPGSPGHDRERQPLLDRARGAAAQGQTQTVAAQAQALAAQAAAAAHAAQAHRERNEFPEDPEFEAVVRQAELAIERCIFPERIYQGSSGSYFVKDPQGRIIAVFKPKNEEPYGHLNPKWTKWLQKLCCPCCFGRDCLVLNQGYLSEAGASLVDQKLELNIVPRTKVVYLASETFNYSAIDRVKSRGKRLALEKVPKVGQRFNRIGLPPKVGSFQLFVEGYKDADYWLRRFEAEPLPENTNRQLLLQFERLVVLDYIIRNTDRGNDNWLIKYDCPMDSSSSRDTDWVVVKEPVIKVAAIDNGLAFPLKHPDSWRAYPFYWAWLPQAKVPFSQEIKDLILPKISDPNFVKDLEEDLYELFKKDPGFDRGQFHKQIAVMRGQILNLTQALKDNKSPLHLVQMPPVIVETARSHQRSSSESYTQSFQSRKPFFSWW
[1]
  log2 fold change: -0.037
[2]
  log2 fold change: -0.02
[3]
  log2 fold change: 0.004
[4]
  log2 fold change: 0.023
Nexturastat A
  log2 fold change: -0.005
vemurafenib
  log2 fold change: 0.023
[5]
  log2 fold change: 0.015
[6]
  log2 fold change: -0.036
givinostat
  log2 fold change: -0.008
barasertib
  log2 fold change: -0.011
[7]
  log2 fold change: -0.075
volasertib
  log2 fold change: -0.081
[8]
  log2 fold change: 0.009
epoxomicin
  log2 fold change: 0.027
[9]
  log2 fold change: 0.037
[10]
  log2 fold change: -0.023
[11]
  log2 fold change: -0.014
rosiglitazone
  log2 fold change: 0.055
[12]
  log2 fold change: 0.009
[13]
  log2 fold change: -0.146

## PHKG2 (UniProt P15735)
Chain of UniProt P15735 (P15735 whole entry, looked up): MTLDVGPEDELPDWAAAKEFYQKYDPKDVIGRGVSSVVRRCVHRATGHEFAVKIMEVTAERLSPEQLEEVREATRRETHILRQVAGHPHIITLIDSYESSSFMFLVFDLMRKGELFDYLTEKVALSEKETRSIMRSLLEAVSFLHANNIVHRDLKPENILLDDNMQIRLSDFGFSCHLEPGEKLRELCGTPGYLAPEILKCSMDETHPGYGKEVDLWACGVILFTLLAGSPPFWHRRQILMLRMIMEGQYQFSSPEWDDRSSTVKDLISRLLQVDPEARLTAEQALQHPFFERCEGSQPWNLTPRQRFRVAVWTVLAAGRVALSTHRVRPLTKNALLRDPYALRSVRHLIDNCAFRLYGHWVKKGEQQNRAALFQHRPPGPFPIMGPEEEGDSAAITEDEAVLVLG
[1]
  log2 fold change: 0.012
[2]
  log2 fold change: -0.007
[3]
  log2 fold change: -0.083
[4]
  log2 fold change: -0.031
Nexturastat A
  log2 fold change: 0.002
vemurafenib
  log2 fold change: -0.003
[5]
  log2 fold change: -0.004
[6]
  log2 fold change: 0
givinostat
  log2 fold change: 0.01
barasertib
  log2 fold change: -0.079
[7]
  log2 fold change: -0.155
volasertib
  log2 fold change: -0.195
[8]
  log2 fold change: 0.054
epoxomicin
  log2 fold change: -0.004
[9]
  log2 fold change: 0.01
[10]
  log2 fold change: 0.043
[11]
  log2 fold change: -0.002
rosiglitazone
  log2 fold change: 0.018
[12]
  log2 fold change: -0.027
[13]
  log2 fold change: -0.156

## PFDN1 (UniProt O60925)
Chain of UniProt O60925 (O60925 whole entry, looked up): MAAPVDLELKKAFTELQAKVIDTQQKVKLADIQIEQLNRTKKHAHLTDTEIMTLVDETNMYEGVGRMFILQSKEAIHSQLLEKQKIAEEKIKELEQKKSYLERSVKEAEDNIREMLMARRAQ
[1]
  log2 fold change: 0.039
[2]
  log2 fold change: -0.131
[3]
  log2 fold change: 0.089
[4]
  log2 fold change: 0.041
Nexturastat A
  log2 fold change: -0.071
vemurafenib
  log2 fold change: 0.172
[5]
  log2 fold change: -0.019
[6]
  log2 fold change: -0.016
givinostat
  log2 fold change: 0.004
barasertib
  log2 fold change: 0.002
[7]
  log2 fold change: 0.044
volasertib
  log2 fold change: -0.009
[8]
  log2 fold change: -0.004
epoxomicin
  log2 fold change: 0.183
[9]
  log2 fold change: 0.02
[10]
  log2 fold change: -0.019
[11]
  log2 fold change: 0
rosiglitazone
  log2 fold change: 0.003
[12]
  log2 fold change: -0.119
[13]
  log2 fold change: 0.113

## PCGF2 (UniProt P35227)
Chain of UniProt P35227 (P35227 whole entry, looked up): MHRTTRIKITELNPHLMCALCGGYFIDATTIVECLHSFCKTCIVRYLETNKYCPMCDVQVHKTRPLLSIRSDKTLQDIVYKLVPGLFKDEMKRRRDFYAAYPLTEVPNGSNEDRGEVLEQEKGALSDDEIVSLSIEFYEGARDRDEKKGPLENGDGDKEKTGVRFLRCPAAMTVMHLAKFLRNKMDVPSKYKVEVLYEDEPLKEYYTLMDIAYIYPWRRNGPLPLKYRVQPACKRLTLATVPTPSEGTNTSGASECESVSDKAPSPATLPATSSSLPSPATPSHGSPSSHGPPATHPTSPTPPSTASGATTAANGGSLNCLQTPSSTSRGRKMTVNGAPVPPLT
[1]
  log2 fold change: -0.043
[2]
  log2 fold change: -0.058
[3]
  log2 fold change: -0.056
[4]
  log2 fold change: 0.033
Nexturastat A
  log2 fold change: -0.01
vemurafenib
  log2 fold change: 0
[5]
  log2 fold change: -0.033
[6]
  log2 fold change: 0.056
givinostat
  log2 fold change: 0.046
barasertib
  log2 fold change: 0.113
[7]
  log2 fold change: -0.131
volasertib
  log2 fold change: -0.089
[8]
  log2 fold change: 0.012
epoxomicin
  log2 fold change: -0.005
[9]
  log2 fold change: -0.054
[10]
  log2 fold change: -0.02
[11]
  log2 fold change: -0.03
rosiglitazone
  log2 fold change: 0.028
[12]
  log2 fold change: -0.071
[13]
  log2 fold change: -0.282 (active)

## PLIN2 (UniProt Q99541)
Chain of UniProt Q99541 (Q99541 whole entry, looked up): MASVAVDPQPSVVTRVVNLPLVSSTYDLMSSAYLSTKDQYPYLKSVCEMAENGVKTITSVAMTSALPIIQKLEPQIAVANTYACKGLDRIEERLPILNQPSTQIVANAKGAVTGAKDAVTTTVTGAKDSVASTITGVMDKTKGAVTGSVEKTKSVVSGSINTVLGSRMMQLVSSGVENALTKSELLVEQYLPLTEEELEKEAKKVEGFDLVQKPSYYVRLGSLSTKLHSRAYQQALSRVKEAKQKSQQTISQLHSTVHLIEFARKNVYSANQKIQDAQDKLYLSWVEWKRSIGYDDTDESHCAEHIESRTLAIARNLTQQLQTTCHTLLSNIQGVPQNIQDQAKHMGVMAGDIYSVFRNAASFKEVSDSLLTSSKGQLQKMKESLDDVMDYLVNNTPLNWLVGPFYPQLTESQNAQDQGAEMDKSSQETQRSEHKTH
[1]
  log2 fold change: 0.069
[2]
  log2 fold change: 0.018
[3]
  log2 fold change: 0.109
[4]
  log2 fold change: 0.022
Nexturastat A
  log2 fold change: 0.082
vemurafenib
  log2 fold change: 0.01
[5]
  log2 fold change: 0.042
[6]
  log2 fold change: -0.12
givinostat
  log2 fold change: -0.014
barasertib
  log2 fold change: 0.013
[7]
  log2 fold change: -0.173
volasertib
  log2 fold change: -0.259
[8]
  log2 fold change: -0.102
epoxomicin
  log2 fold change: 0.153
[9]
  log2 fold change: -0.008
[10]
  log2 fold change: -0.01
[11]
  log2 fold change: 0.013
rosiglitazone
  log2 fold change: -0.033
[12]
  log2 fold change: 0
[13]
  log2 fold change: -0.699 (active)

## PSMD13 (UniProt Q9UNM6)
Chain of UniProt Q9UNM6 (Q9UNM6 whole entry, looked up): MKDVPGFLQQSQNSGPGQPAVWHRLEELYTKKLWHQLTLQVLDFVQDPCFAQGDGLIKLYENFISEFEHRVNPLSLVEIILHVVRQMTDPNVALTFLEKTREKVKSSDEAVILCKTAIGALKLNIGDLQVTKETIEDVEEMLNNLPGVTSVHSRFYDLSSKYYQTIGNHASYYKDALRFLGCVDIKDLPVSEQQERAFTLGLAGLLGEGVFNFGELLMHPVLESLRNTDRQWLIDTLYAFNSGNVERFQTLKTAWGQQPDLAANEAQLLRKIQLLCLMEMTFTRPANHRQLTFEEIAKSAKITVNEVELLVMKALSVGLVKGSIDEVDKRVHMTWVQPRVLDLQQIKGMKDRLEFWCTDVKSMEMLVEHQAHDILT
[1]
  log2 fold change: 0.03
[2]
  log2 fold change: 0.034
[3]
  log2 fold change: -0.068
[4]
  log2 fold change: -0.029
Nexturastat A
  log2 fold change: 0.064
vemurafenib
  log2 fold change: -0.05
[5]
  log2 fold change: -0.048
[6]
  log2 fold change: -0.016
givinostat
  log2 fold change: -0.05
barasertib
  log2 fold change: -0.041
[7]
  log2 fold change: 0.075
volasertib
  log2 fold change: 0.217
[8]
  log2 fold change: 0.008
epoxomicin
  log2 fold change: -0.288 (active)
[9]
  log2 fold change: 0.012
[10]
  log2 fold change: 0.043
[11]
  log2 fold change: -0.01
rosiglitazone
  log2 fold change: 0.009
[12]
  log2 fold change: 0.02
[13]
  log2 fold change: 0.038

## PTPA (UniProt Q15257)
Chain of UniProt Q15257 (Q15257 whole entry, looked up): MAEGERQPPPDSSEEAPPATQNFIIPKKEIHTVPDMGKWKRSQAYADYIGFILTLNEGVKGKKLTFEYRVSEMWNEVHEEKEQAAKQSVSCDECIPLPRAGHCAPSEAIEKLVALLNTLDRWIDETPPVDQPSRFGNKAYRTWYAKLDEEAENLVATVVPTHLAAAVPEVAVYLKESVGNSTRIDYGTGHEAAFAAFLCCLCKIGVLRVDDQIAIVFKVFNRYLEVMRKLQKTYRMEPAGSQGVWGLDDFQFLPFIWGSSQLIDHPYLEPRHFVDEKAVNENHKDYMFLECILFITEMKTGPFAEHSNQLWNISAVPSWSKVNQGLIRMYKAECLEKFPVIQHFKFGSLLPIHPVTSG
[1]
  log2 fold change: 0.001
[2]
  log2 fold change: -0.01
[3]
  log2 fold change: 0.004
[4]
  log2 fold change: 0.014
Nexturastat A
  log2 fold change: -0.006
vemurafenib
  log2 fold change: 0.044
[5]
  log2 fold change: -0.017
[6]
  log2 fold change: -0.046
givinostat
  log2 fold change: -0.005
barasertib
  log2 fold change: -0.007
[7]
  log2 fold change: -0.007
volasertib
  log2 fold change: 0.004
[8]
  log2 fold change: -0.012
epoxomicin
  log2 fold change: 0.051
[9]
  log2 fold change: -0.017
[10]
  log2 fold change: -0.06
[11]
  log2 fold change: -0.002
rosiglitazone
  log2 fold change: 0.008
[12]
  log2 fold change: -0.072
[13]
  log2 fold change: -0.009

## PDLIM7 (UniProt Q9NR12)
Chain of UniProt Q9NR12 (Q9NR12 whole entry, looked up): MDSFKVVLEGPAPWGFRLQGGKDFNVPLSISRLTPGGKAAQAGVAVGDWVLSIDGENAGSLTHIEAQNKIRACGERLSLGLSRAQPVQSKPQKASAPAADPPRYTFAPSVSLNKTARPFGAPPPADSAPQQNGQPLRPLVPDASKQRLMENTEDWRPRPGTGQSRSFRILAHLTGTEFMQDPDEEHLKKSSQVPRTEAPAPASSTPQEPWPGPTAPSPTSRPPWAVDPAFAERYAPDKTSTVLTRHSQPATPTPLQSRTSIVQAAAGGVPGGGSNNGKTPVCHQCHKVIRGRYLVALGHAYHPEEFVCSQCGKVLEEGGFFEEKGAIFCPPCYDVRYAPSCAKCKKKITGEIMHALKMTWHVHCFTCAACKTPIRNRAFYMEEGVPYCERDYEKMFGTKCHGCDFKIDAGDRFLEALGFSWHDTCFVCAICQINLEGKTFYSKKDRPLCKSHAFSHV
[1]
  log2 fold change: 0.02
[2]
  log2 fold change: -0.029
[3]
  log2 fold change: -0.002
[4]
  log2 fold change: 0.046
Nexturastat A
  log2 fold change: -0.016
vemurafenib
  log2 fold change: 0.026
[5]
  log2 fold change: 0.032
[6]
  log2 fold change: 0.001
givinostat
  log2 fold change: 0.05
barasertib
  log2 fold change: 0.032
[7]
  log2 fold change: -0.084
volasertib
  log2 fold change: -0.24 (active)
[8]
  log2 fold change: 0.012
epoxomicin
  log2 fold change: 0.013
[9]
  log2 fold change: -0.053
[10]
  log2 fold change: -0.064
[11]
  log2 fold change: 0.039
rosiglitazone
  log2 fold change: 0.039
[12]
  log2 fold change: 0.023
[13]
  log2 fold change: -0.021
